# Source: the supplement of paper PMC10127200
# Where a name gives a salt, the structure may show the parent alone.
# Columns and labels:
# Experiment in all cases: Euclidean distance of Cell Painting phenotypic profile (signed KS, 77 features) to DMSO centroid (dimensionless distance); 5 or 10 uM (library dependent); higher = stronger phenotypic change vs DMSO (phenoactivity)
# Conditions in all cases: 48 h
# 786-O = tested on: 786-O
# In short: (§1)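 Phenoactivity is computed as Euclidean distance to the median vehicle profile. The profiles, drawn from 77 Harmony features scored as signed Kolmogorov-Smirnov statistics versus same-plate vehicle wells, were corrected for plate position, correlation-weighted and replicate-averaged at the top dose. Stained cells were imaged confocally at 20X (9 fields/well) after 48 h with library compounds at 10 or 5 uM, 0.1% DMSO final, in five cancer lines and a healthy fibroblast line.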
# A549 = tested on: A549
# In short: as §1
# DU145 = tested on: DU145
# In short: as §1
# FB = tested on: FB
# In short: as §1
# HEPG2 = tested on: HEPG2
# In short: as §1
# OVCAR4 = tested on: OVCAR4
# In short: as §1
Compound,Euclidean distance (786-O),Euclidean distance (A549),Euclidean distance (DU145),Euclidean distance (FB),Euclidean distance (HEPG2),Euclidean distance (OVCAR4)
CCOC(=O)C1=C(C)NC(C)=C(C(=O)OCC)C1c1ccccc1/C=C/C(=O)OC(C)(C)C [Lacidipine],0.955,0.916,1.62,1.14,0.707,1.15
CCCCOCCOCCOCc1cc2c(cc1CCC)OCO2 [Piperonyl butoxide],0.659,1.99,0.875,0.892,1.06,1.04
COC1=CC(=O)C[C@@H](C)[C@]12Oc1c(Cl)c(OC)cc(OC)c1C2=O [Griseofulvin],0.605,0.678,0.803,1.48,0.745,0.81
OCc1cc(C(O)CNCCCCCCOCCCCc2ccccc2)ccc1O (stereo unspecified) [Salmeterol Xinafoate],1.27,1.68,1.58,2.11,2.19,1.28
O=C1NC(=O)C(c2ccccc2[N+](=O)[O-])=C1Nc1ccc(O)c(Cl)c1,1.2,0.916,0.978,0.936,0.886,1.1
CCCC(=O)OCOC(=O)C1=C(C)NC(C)=C(C(=O)OC)C1c1cccc(Cl)c1Cl (stereo unspecified) [Clevidipine Butyrate],1.64,0.675,1.47,0.951,2.16,1.78
O=C(O)CC1CC(c2ccccc2)=NO1 (stereo unspecified),0.76,1.81,1.27,1.31,0.596,0.844
CC(C)Cc1ccc(C(C)C(=O)O)cc1 (stereo unspecified) [Ibuprofen Lysine],1.27,0.944,1.68,0.93,1.17,1.07
O=C(Nc1ccc(OC(F)(F)F)cc1)c1sccc1NCc1ccnc2ccccc12,1.19,2.11,1.25,1.38,0.977,1.41
C[n+]1cc2c3c(ccc2c2ccc4cc5c(cc4c21)OCO5)OCO3 [Sanguinarine chloride],5.34,5,7.6,6.48,4.82,5.76
O=c1ccc2ccccc2o1 [Coumarin],1.02,0.975,1.08,1.25,0.824,1.2
CCS(=O)(=O)c1cccc(-c2cc(C(=O)NC3CCN(C)CC3)c(C)c3[nH]c4ncc(C)cc4c23)c1,3.1,3.9,2.89,3.63,2.3,2.17
CC(C)CCCC(C)N (stereo unspecified) [Octodrine (2-Amino-6-methylheptan)],1.17,0.649,0.851,1.24,1.34,1.4
O=C(NS(=O)(=O)c1ccc(Br)s1)c1ccc(Cl)cc1Cl [Tasisulam],1.38,0.993,1.21,0.939,1.22,1.66
CN[C@@H]1[C@H](O)[C@H](NC)[C@H]2O[C@@]3(O)C(=O)C[C@@H](C)O[C@H]3O[C@@H]2[C@H]1O [Spectinomycin HCl],0.726,0.814,1.28,1.21,0.977,1.02
CN1CCN(CCOc2cc(OC3CCOCC3)c3c(Nc4c(Cl)ccc5c4OCO5)ncnc3c2)CC1 [Saracatinib (AZD0530)],3.22,3.83,1.78,3.97,1.98,3.34
COC(=O)C1=C(C)NC(C)=C(C(=O)OC(C)C)C1c1cccc2nonc12 (stereo unspecified) [Isradipine],1.36,1.33,1.21,1.42,1.56,1.1
NC(=O)Nc1sc(-c2ccc(F)cc2)cc1C(N)=O,1.85,1.8,2.12,3.25,0.991,1
O=C(N[C@H](CO)[C@H](O)c1ccc([N+](=O)[O-])cc1)C(Cl)Cl [Chloramphenicol],1.22,1,1.35,0.994,0.584,1.3
C[C@]12CCC(=O)C=C1C=C[C@@H]1[C@@H]2CC[C@@]2(C)[C@H]1CC[C@@]21CCC(=O)O1 [Canrenone],1.64,0.961,1.1,1.33,1.24,1.05
Cc1nc2ccc(-n3ncc(C(=O)c4cc5ccccc5[nH]4)c3N)cc2[nH]1,2.53,2.28,1.14,3.31,1.73,1.67
C[C@H]1[C@H](C)CC[C@]2(C(=O)O[C@@H]3O[C@H](CO[C@@H]4O[C@H](CO)[C@@H](O[C@@H]5O[C@@H](C)[C@H](O)[C@@H](O)[C@H]5O)[C@H](O)[C@H]4O)[C@@H](O)[C@H](O)[C@H]3O)CC[C@]3(C)C(=CC[C@@H]4[C@@]5(C)C[C@@H](O)[C@H](O)[C@@](C)(CO)[C@@H]5[C@H](O)C[C@]43C)[C@H]12 [Madecassoside],0.76,0.636,0.932,1.03,0.483,1.28
CCN1CCN(c2ccc(Nc3cc(N(C)C(=O)Nc4c(Cl)c(OC)cc(OC)c4Cl)ncn3)cc2)CC1 [BGJ398 (NVP-BGJ398|Infigratinib)],3.87,4,2.87,3.62,2.39,4.1

Compound,Euclidean distance (786-O),Euclidean distance (A549),Euclidean distance (DU145),Euclidean distance (FB),Euclidean distance (HEPG2),Euclidean distance (OVCAR4)
CCCCCCCCCCCCCCCCCCOP(=O)([O-])OC1CC[N+](C)(C)CC1 [Perifosine (KRX-0401)],1.95,1.09,0.853,1.23,2.19,1.79
OC[C@@H](O)CN1CCN(c2ccccc2)CC1 [Levodropropizine],1.23,1.05,0.896,1.17,0.732,1.12
CN[C@H]1CN(c2ccc3c(=O)c(C(=O)O)cn(-c4nccs4)c3n2)C[C@@H]1OC [Voreloxin (SNS-595) hydrochloride],3.32,3.76,2.41,3.35,2.43,3.8
CC(C)NCC(O)COc1cccc2[nH]c3ccccc3c12 (stereo unspecified) [Carazolol],1.27,0.789,1.12,0.974,1.07,1.31
CC(C)Oc1ccc(-c2nc(-c3cccc4c3CC[C@@H]4NCCO)no2)cc1C#N [Ozanimod (RPC1063)],1.97,1.08,0.79,1.6,1.46,1.68
CCCCNc1cc(C(=O)O)cc(S(N)(=O)=O)c1Oc1ccccc1 [Bumetanide],1.24,1.15,1.04,1.5,1.38,1.64
COc1ccnc(C[S+]([O-])c2nc3cc(-n4cccc4)ccc3[nH]2)c1C (stereo unspecified) [Ilaprazole],1.22,1.57,1.17,1.23,0.928,1.27
O=C(/C=C/c1ccc(O)c(O)c1)O[C@@H]1C[C@](O)(C(=O)O)C[C@@H](O)[C@H]1O [Chlorogenic Acid],1.05,1.05,1.38,1.17,1.21,1.15
COc1cc2nc(N3CCN(C(=O)c4ccco4)CC3)nc(N)c2cc1OC [Prazosin HCl],0.833,0.676,0.97,0.552,0.382,0.59
NC(CO)C(=O)NNCc1ccc(O)c(O)c1O (stereo unspecified) [Benserazide HCl],1.18,0.748,0.938,0.967,0.666,1.39
CCCc1nn(C)c2c(=O)[nH]c(-c3cc(S(=O)(=O)N4CCN(C)CC4)ccc3OCC)nc12 [Sildenafil Citrate],1.87,1.4,1.4,0.899,0.957,1.28
O=C(O)Cc1ccccc1Nc1c(Cl)cccc1Cl [Diclofenac Sodium],1.2,0.988,0.729,1.14,0.995,0.677
Cc1cc(-c2ccc(CC(=O)Nc3ccc(-c4cccnc4)cc3)cc2)ccn1,1.31,1.03,0.823,1.02,0.787,1.36
COc1ccc2[nH]c([S+]([O-])Cc3ncc(C)c(OC)c3C)nc2c1 (stereo unspecified) [Omeprazole Sodium],1.03,1.11,2.39,0.71,0.957,1.07
N#Cc1ccc(C2CCCc3cncn32)cc1 (stereo unspecified) [Fadrozole],1.22,0.722,0.93,1.38,0.631,0.866
O=S(=O)(O)CCCCOC[C@H]1O[C@@H]2O[C@H]3[C@H](O)[C@@H](O)[C@@H](O[C@H]4[C@H](O)[C@@H](O)[C@@H](O[C@H]5[C@H](O)[C@@H](O)[C@@H](O[C@H]6[C@H](O)[C@@H](O)[C@@H](O[C@H]7[C@H](O)[C@@H](O)[C@@H](O[C@H]8[C@H](O)[C@@H](O)[C@@H](O[C@H]1[C@H](O)[C@H]2O)O[C@@H]8CO)O[C@@H]7COCCCCS(=O)(=O)O)O[C@@H]6COCCCCS(=O)(=O)O)O[C@@H]5COCCCCS(=O)(=O)O)O[C@@H]4COCCCCS(=O)(=O)O)O[C@@H]3COCCCCS(=O)(=O)O [Captisol (SBE-Œ≤-CD)],1.09,0.893,0.704,1.13,1.38,1.1
Cn1c(=O)c(F)c(Nc2ccc(I)cc2F)c2c(=O)n(C[C@@H](O)CO)cnc21,3.48,2.45,3.23,4.03,2.21,2.01
O=P(O)(O)C(O)(Cn1ccnc1)P(=O)(O)O [Zoledronic Acid],0.951,1.23,0.9,1.37,2.13,1.11
O=C(Cn1cnnn1)N[C@@H]1C(=O)N2C(C(=O)O)=C(CSc3nncs3)CS[C@H]12 [Ceftezole sodium],0.633,1.39,1.36,0.846,0.929,0.929
CC1(C)O[C@@H]2[C@@H](CO[C@@]3(COS(N)(=O)=O)OC(C)(C)O[C@@H]23)O1 [Topiramate],1.24,1.07,0.829,0.965,0.72,0.977
O=C(/C=C\n1cnc(-c2cc(C(F)(F)F)cc(C(F)(F)F)c2)n1)NNc1cnccn1,2.36,3.91,2.72,3.85,2.34,3.83
O=C1c2ccccc2C(=O)c2c1ccc(O)c2O [Alizarin],1.65,1.45,1.35,1.58,1.48,1.07
CC[C@@]1(O)C(=O)OCc2c1cc1n(c2=O)Cc2cc3c(CN(C)C)c(O)ccc3nc2-1 [Topotecan],3.37,4.25,3.94,3.77,3.31,2.85
